This is part of a sample that, as a whole, favours compounds with a hit. Of some 83,000 tested, about 20% had one in any assay.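 Treatment: one concentration, 48 hours, 96-well format. Scoring: percent growth, with anything below 10 considered active.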 Active and inactive are the calls of the source.
System: HL-60(TB) leukemia
Assay: NCI-60 one-dose screen, 48 h (100 = growth as untreated, 0 = no growth, -100 = all killed)
Details: 10 µM unless noted
Protocol: Growth inhibition of the HL-60(TB) human tumor cell line is measured as a screen for anti-cancer activity. Cells are grown in 96 well plates and exposed to the test compound for 48 hours. Compounds are tested at a single concentration, which is 10^-5 M for most compounds. The reported endpoint is percent growth (GI% or GIPRCNT), where numbers from 0 - 100% represent growth inhibition, and numbers from -100% - 0 represent cell death. For example, a value of 40 represents 60% growth inhibition. A value of 0 means no net growth occurred over the course of the experiment. A value of -40 indicates 40% of cells at the beginning of the experiment died by the end of the experiment. A value of -100 means all cells are dead at the end of the experiment.
NCI-60 Human Tumor Cell Lines Screen was performed using the standard one-dose NCI protocol, which is described in more detail at https://dtp.cancer.gov/discovery_development/nci-60/default.htm.
Compounds with GIPRCNT values below 10 were considered active. Activity score was based on GIPRCNT using the following formula: […]
Score is 0 for GIPRCNT values of 100 or above, 50 for GIPRCNT values of 0, and 100 for GIPRCNT values of -100.

| SMILES | growth |
| --- | --- |
| COc1ccc(/C=C/C(=O)c2ccc(NC(=O)CSc3nnc(-c4ccc5nc(-c6ccc(Cl)cc6)[nH]c5c4)o3)cc2)cc1 | 78.6% (inactive) |
| Cc1cc2nc3c4cc(Cl)ccc4n(CC(=O)NCCN(C)C)c3nc2cc1C | 56% (inactive) |
| C#Cc1nc(C(C)=O)cs1 | 100% (inactive) |
| C#Cc1nc(C(=O)NCCCCCCC(=O)NO)cs1 | -51.7% (active) |
| NC(=O)c1ncn2c(=O)n(CCF)nnc12 | 29.6% (inactive) |
| COc1ccccc1/C=C/C=N/NC1=NC2C(S1)N(C)C(=O)N2C (stereo not given) | -22.1% (active) |
| COc1ccc(N2CCN(C3=C(Cl)C(=O)C(C)=C(C)C3=O)CC2)cc1 | 80.3% (inactive) |
| Cc1ccc2c(c1)C13C(=C2Br)CCCN1C(=O)c1ccccc13 (stereo not given) | 68.2% (inactive) |
| O=C1CCCC2=C1C(c1c[nH]c3ccc(Br)cc13)Cc1cc(Br)ccc1N2 (stereo not given) | 12.9% (inactive) |
| CCCCCCCn1cc2c(NCCc3ccccc3)ncnc2n1 | 106% (inactive) |
| NC(=S)N/N=C(/C=C/c1cn(-c2ccccc2)nc1-c1ccc(Cl)cc1)c1cc2ccccc2oc1=O | 43.9% (inactive) |
| O=C1Nc2cc(OC(F)(F)F)ccc2Oc2ccc(-c3ccnc(N4CC[C@H](O)C4)c3)cc21 | -23.6% (active) |
| O=S(=O)(Nc1cc(Cl)c(F)c(Cl)c1)c1ccc(-c2cnc(C3CC3)o2)cc1 | 14.1% (inactive) |
| COc1ccc(/C=N\NC(=O)c2ccc3nc(-c4ccc(Br)cc4)[nH]c3c2)cc1 | 84.4% (inactive) |
| Cc1nc(-c2cc3ccccc3oc2=O)ccc1C(=O)/C=C/c1ccccn1 | 32.9% (inactive) |
| Nc1ncc(-c2ccc3ncnc(Nc4cccc(Cl)c4F)c3c2)cn1 | 90.5% (inactive) |
| CCn1c2ccc(/C=N/OCCCN(C)C)cc2c2cc(/C=N/OCCCN(C)C)ccc21 | -36.9% (active) |
| O=C(/C=C/c1ccccc1)c1cccc(O)c1 | 87.5% (inactive) |
| O=C(/C=C/Nc1ccc(S(=O)(=O)Nc2ncccn2)cc1)c1ccc(N=Cc2c(O)[nH]c3ccccc23)cc1 | 99.6% (inactive) |
| O=c1c2ccccc2nc(COc2ccccc2)n1NS(=O)(=O)c1ccc(Cl)cc1 | 75.7% (inactive) |

| SMILES | growth |
| --- | --- |
| CCCSc1nc(Nc2ccc(/C(C)=N\NC(N)=S)cc2)c(C#N)c(-c2ccccc2)n1 | 64% (inactive) |
| C/C=C/C=C1\C[C@H]2CO[C@H](O2)C1=O | 99.8% (inactive) |
| COc1ccc(NC(=O)c2sc3nc(-c4cnccn4)cc(-c4cccs4)c3c2N)cc1 | 56.2% (inactive) |
| C=C(C)[C@@H]1CC[C@]2(COP(=O)(OCC)OCC)CC[C@]3(C)[C@H](CC[C@@H]4[C@@]5(C)CC[C@H](OP(=O)(OCC)OCC)C(C)(C)[C@@H]5CC[C@]43C)[C@@H]12 | 16.2% (inactive) |
| COc1cc(N=Cc2sc(Nc3nccs3)nc2O)cc(OC)c1OC | 82.8% (inactive) |
| CC1=C(CN(O)C(N)=O)C2=C(C)C3(CC3)[C@](C)(O)C(=O)C2=C1 | -16.6% (active) |
| Cc1cc(C)n(C(=O)c2sc(=S)n(-c3ccccc3)c2N=Nc2c(N)n[nH]c2N)n1 | 110% (inactive) |
| Cc1ccc2c(n1)C(=O)C(Cl)=C(Nc1cccc(C)c1C)C2=O | -23.2% (active) |
| CCOC(=O)c1c(NC(=O)c2ccccc2C(F)(F)F)sc2c1CCC(=O)C2 | 33.4% (inactive) |
| COc1ccc(OC)c([C@H]2c3[nH]c4ccccc4c3C[C@H]3C(=O)N(CCCCCCC(=O)NO)CC(=O)N23)c1 | 91.1% (inactive) |
| CNC(=O)c1cc(Oc2ccc3nc(NC(=O)c4ccc(CN5CCN(C)CC5)c(C(F)(F)F)c4)sc3c2)ccn1 | 11.3% (inactive) |
| O=C(CCN1C(=O)/C(=C/c2ccccc2F)SC1=S)N1CCOCC1 | 82.7% (inactive) |
| CS(=O)(=O)c1ccc(/C(=N/N=C(N)N)c2ccc(Cl)cc2)cc1 | 80% (inactive) |
| CCS(=O)(=O)Nc1ccc(C(=O)CC2(O)C(=O)Nc3ccccc32)cc1 (stereo not given) | 102% (inactive) |
| CS(=O)c1nccc(-c2c(-c3ccc(F)c(OCc4ccccc4)c3)nc3sccn23)n1 (stereo not given) | -6.35% (active) |
| O=C(CSc1nc2ccccc2c(=O)n1-c1ccccc1)Nc1ccc(S(=O)(=O)Nc2nccs2)cc1 | 78.7% (inactive) |
| O=C(COc1ccc(/C=C2\C(=O)Nc3ccc(F)cc32)cc1)Nc1ccccc1 | 95.9% (inactive) |
| COc1ccc(-c2ccc3c4c(cccc24)C(=O)N(N2C(=O)c4cccc5cccc(c45)C2=O)C3=O)cc1 | 103% (inactive) |
| CCCCSC1=C(Cl)CN(c2ccc(Cl)cc2)C1=O | 85.4% (inactive) |
| CN(C)c1cccc2c(S(=O)(=O)Nc3cccc(-c4csc(NC(=O)CCCCCN5CCN(CCO)CC5)n4)c3)cccc12 | 74.8% (inactive) |

Source: PubChem BioAssay (NCI)
